About 5,100 (32%) of roughly 16,000 compounds were called active. Not shown: some 25% with an inconclusive outcome. Calls come from the whole dose curve; as a rule, active = well fitted curve in the direction sought with a large enough effect; inconclusive = small, poorly fitted or top-dose-only effect, or effect the other way; inactive = no such curve, though single readings can be large or run the other way. This is one part of the list. Square brackets hold non-standard residues; d marks the D form. Peptide text beside a SMILES is read from it.
Each compound was assayed against Cytochrome P450 3A4 (Homo sapiens) (UniProt P08684) (assay: Cytochrome panel assay with activity outcomes). Settings: recombinant CYP, pro-luciferin dealkylation, luminescence, p450-cyp3a4; series mostly up to 57.1 µM.
% is set by controls: 0 for no effect and ±100 for the full control effect.

Chain of Cytochrome P450 3A4 (Homo sapiens) (P08684 whole entry, looked up): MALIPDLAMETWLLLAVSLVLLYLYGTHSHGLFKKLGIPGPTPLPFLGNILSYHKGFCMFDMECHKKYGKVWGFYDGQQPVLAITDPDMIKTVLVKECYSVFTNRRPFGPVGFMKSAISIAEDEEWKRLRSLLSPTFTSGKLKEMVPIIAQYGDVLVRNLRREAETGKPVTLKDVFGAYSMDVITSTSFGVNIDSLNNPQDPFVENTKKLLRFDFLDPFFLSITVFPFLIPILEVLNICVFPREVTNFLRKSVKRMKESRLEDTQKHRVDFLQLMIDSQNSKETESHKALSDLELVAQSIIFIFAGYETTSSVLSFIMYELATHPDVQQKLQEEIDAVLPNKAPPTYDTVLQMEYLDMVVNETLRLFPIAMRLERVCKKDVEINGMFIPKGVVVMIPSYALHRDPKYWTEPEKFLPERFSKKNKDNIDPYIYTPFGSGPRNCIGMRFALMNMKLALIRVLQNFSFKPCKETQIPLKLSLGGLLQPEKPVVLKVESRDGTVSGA

Which AC50 does the source give for `COc1ccccc1N1CCN(CCCCN2C(=O)CCC2=O)CC1` here?
The AC50 was “inactive”.

`Cc1noc2ncnc(Oc3ccc4ccccc4c3)c12` was tested. Which AC50 did it give?
The AC50 was “inactive”.

For `COc1ccc2c(Cl)c(-c3nnco3)sc2c1`, which AC50 is on record?
Its AC50 is 7.08 µM (active).

Which activity, negative = inhibition does the source give for `O=C1[C@H]2[C@H]3[C@H](O)[C@H](O)C/C(=N/OCc4ccccc4)[C@@H]3CC[C@@H]2C(=O)N1C[C@@H]1CCCO1` here?
Its activity, negative = inhibition is -20.3% [at 11.4 µM] (inactive).

With `COc1ccc(NC(=O)c2cccs2)c([N+](=O)[O-])c1` as the compound, how does the AC50 read?
Its AC50 is 14.1 µM (active).

For `Nc1c(S(N)(=O)=O)cc(S(N)(=O)=O)cc1S(N)(=O)=O`, which activity, negative = inhibition is on record?
Its activity, negative = inhibition is -3.99% [at 11.4 µM] (inactive).

How did the AC50 turn out when `COc1ccccc1OCCn1cc(C(=O)c2ccco2)c2ccccc21` was run?
The AC50 was 3.98 µM (active).

How did the AC50 turn out when `CCS(=O)(=O)N1CCC(C(=O)NCc2ccc(F)cc2Cl)CC1` was run?
Its AC50 is “inactive”.

How did the AC50 turn out when `Cc1nn(-c2ccccc2)c(Cl)c1C(=O)Nc1c(C)n(C)n(-c2ccccc2)c1=O` was run?
Its AC50 is “inactive”.

With `CCCN(CCC)CCCNS(=O)(=O)c1cc(Br)cc2c1N(C(C)=O)CC2` as the compound, how does the activity, negative = inhibition read?
Its activity, negative = inhibition is -10.1% [at 11.4 µM] (inactive).

With `CC(C)(N=NC(C)(C)C(=N)N)C(=N)N` as the compound, how does the activity, negative = inhibition read?
Its activity, negative = inhibition is -6.94% [at 11.4 µM] (inactive).

With `CC(C)CC(c1nnnn1C(C)C)N1CCN(c2ccccc2)CC1` (centres undefined) as the compound, how does the AC50 read?
The AC50 was 3.98 µM (active).

How did the AC50 turn out when `COc1ccccc1CNc1cc(-c2ccccc2OC)ncn1` was run?
Its AC50 is 15.8 µM (active).

`COc1cccc(Cn2c(=O)c(CCc3ccccc3)nc3cnc(OC)nc32)c1` was tested. Which AC50 did it give?
Its AC50 is 2.51 µM (active).

`C[C@H](O)[C@H](O)[C@@H]1CNc2nc(N)[nH]c(=O)c2N1` was tested. Which AC50 did it give?
The AC50 was “inactive”.

`CCc1ccc(N2CC(C(=O)NC3=NCCS3)CC2=O)cc1` (centres undefined) was tested. Which activity, negative = inhibition did it give?
The activity, negative = inhibition was 3.42% [at 2.29 µM] (inactive).

For `O=C(CCn1nc(-c2ccc(Cl)cc2)ccc1=O)NCc1ccccn1`, which AC50 is on record?
Its AC50 is 10 µM (active).

Which AC50 does the source give for `CCOc1ccc(C(=O)NC(=S)N(Cc2ccccc2)Cc2ccccc2)cc1` here?
Its AC50 is 10 µM (active).

With `CC(=O)Nc1cccc(C(=O)OCc2ccc(C(=O)Oc3ccc(Cl)cc3)cc2)c1` as the compound, how does the AC50 read?
Its AC50 is “inactive”.

`Cn1c(=O)c2c(nc(Cc3ccccc3)n2CC(=O)O)n(C)c1=O` was tested. Which activity, negative = inhibition did it give?
The activity, negative = inhibition was -2.47% [at 11.4 µM] (inactive).

With `Cc1noc(C)c1-c1cncnc1N(C)Cc1ccco1` as the compound, how does the AC50 read?
The AC50 was 3.16 µM (active).

Which activity, negative = inhibition does the source give for `Cn1ccnc1C[C@@](C)(O)c1ccccc1` here?
The activity, negative = inhibition was -4.26% [at 11.4 µM] (inactive).

For `O=c1ccnc(SCc2ccc(Cl)cc2)[nH]1`, which activity, negative = inhibition is on record?
Its activity, negative = inhibition is -11.7% [at 11.4 µM] (inactive).

For `O=C1c2ccccc2-c2n[nH]c3cccc1c23`, which AC50 is on record?
The AC50 was 3.98 µM (active).

For `COc1ccccc1CN1CCC2(CC1)CCN(C(=O)c1ccco1)CC2`, which AC50 is on record?
The AC50 was “inactive”.

How did the AC50 turn out when `O=C(NCCN1CCN(C(=O)C(c2ccccc2)c2ccccc2)CC1)C(=O)Nc1ccccc1` was run?
Its AC50 is “inactive”.

With `CC(C)Oc1ccc(N2CC(C(=O)OCC(=O)NCc3ccccc3)CC2=O)cc1` (centres undefined) as the compound, how does the activity, negative = inhibition read?
The activity, negative = inhibition was 1.29% [at 2.29 µM] (inactive).

For `O=C(Nc1ccc(F)cc1)c1cc(S(=O)(=O)N2CCCCC2)cs1`, which AC50 is on record?
Its AC50 is 14.1 µM (active).

Which activity, negative = inhibition does the source give for `NCC(=O)N[C@H](CO)C(=O)O` (H-Gly-[dS]-OH) here?
The activity, negative = inhibition was -9.24% [at 11.4 µM] (inactive).

How did the AC50 turn out when `COC(=O)[C@H]1C[C@@H]1[C@H](NC(=O)c1cccnc1)c1ccccc1` was run?
Its AC50 is 5.01 µM (active).

Which AC50 does the source give for `COCOc1cc(OC)ccc1C(=O)/C=C\c1ccc2c(c1)OCO2` here?
The AC50 was 1 µM (active).

`COc1ccc(CN(CCC#N)C(=S)NC(=O)c2ccccc2)cc1` was tested. Which AC50 did it give?
The AC50 was 14.1 µM (active).

Which AC50 does the source give for `CC1CCCC(C)N1C(=O)c1cc(-c2ccc(Cl)c(Cl)c2)on1` (centres undefined) here?
The AC50 was 12.6 µM (active).

For `Cc1nnc(NC(=O)CSc2ncnc3c2cnn3-c2ccccc2C)s1`, which AC50 is on record?
The AC50 was “inactive”.

Which activity, negative = inhibition does the source give for `O=C1C2=CC[C@H]3C(=O)N(c4cccc(Oc5ccccc5)c4)C(=O)[C@@H]3[C@@H]2[C@H](O)[C@@H]2O[C@H]12` here?
The activity, negative = inhibition was -4.92% [at 11.4 µM] (inactive).

For `O=C(CCN1C(=O)c2ccccc2C1=O)Oc1ccc2ccccc2c1`, which AC50 is on record?
Its AC50 is “inactive”.

`Cc1ccccc1-c1cc(C(=O)Nc2nc3c(s2)CCCC3)c2ccccc2n1` was tested. Which AC50 did it give?
The AC50 was 3.16 µM (active).

How did the AC50 turn out when `COc1cccc(Cn2c(=O)c(CCc3ccccc3)nc3cncnc32)c1` was run?
The AC50 was 2.51 µM (active).

`O=C(CCN1C(=O)/C(=C/c2cccc(Br)c2)SC1=S)NNC(=O)c1cccnc1` was tested. Which AC50 did it give?
The AC50 was 3.16 µM (active).

For `CN(C)Cc1ccccc1-c1nc(N(C)C)c2ccccc2n1`, which AC50 is on record?
Its AC50 is “inactive”.

`Cc1c(N(C)C)c(=O)n(-c2ccccc2)n1C` was tested. Which activity, negative = inhibition did it give?
The activity, negative = inhibition was -12.7% [at 25.6 µM] (inactive).

`CCCCOC(=O)Nc1ccc(C)c(Cl)c1` was tested. Which AC50 did it give?
The AC50 was “inactive”.

For `CNc1ncnc2ccc(-c3ccccc3CN(C)C)cc12`, which AC50 is on record?
The AC50 was 7.94 µM (active).

How did the AC50 turn out when `COc1cc(CNC2CCCC2)cc(Cl)c1OCc1ccccc1Cl` was run?
Its AC50 is 5.62 µM (active).

For `COc1ccc(/C=C(\C#N)C(=O)NCC2CCCO2)cc1OC` (centres undefined), which AC50 is on record?
Its AC50 is “inactive”.

For `CCC(=O)[C@@H](c1ccccc1)c1ccccn1`, which activity, negative = inhibition is on record?
Its activity, negative = inhibition is -1.45% [at 11.4 µM] (inactive).

`O=C(Nc1nc2ccc(F)cc2s1)C1CCCO1` (centres undefined) was tested. Which AC50 did it give?
Its AC50 is “inactive”.

For `CCCCOC(=O)CCc1c(C)[nH]c(=O)c(C#N)c1C`, which AC50 is on record?
Its AC50 is “inactive”.

`O=C1NC(=S)N/C1=C/c1cccc([N+](=O)[O-])c1O` was tested. Which AC50 did it give?
Its AC50 is “inactive”.

With `O=S(=O)(c1ccccc1)N1CCC2(CCN(Cc3ccncc3)CC2)CC1` as the compound, how does the AC50 read?
Its AC50 is 3.98 µM (active).

With `CS(=O)(=O)Nc1cccc(-c2cc(NCc3ccccc3)ncn2)c1` as the compound, how does the AC50 read?
Its AC50 is 15.8 µM (active).

For `CC(=O)OC[C@@H]1O[C@@H](O/N=C2/C[C@@H](O)[C@@H](O)[C@@H]3[C@H]4C(=O)N(c5ccc(F)cc5F)C(=O)[C@@H]4CC[C@H]23)[C@H](OC(C)=O)[C@H](OC(C)=O)[C@@H]1OC(C)=O`, which activity, negative = inhibition is on record?
Its activity, negative = inhibition is -23.8% [at 11.4 µM] (inactive).

How did the AC50 turn out when `O=C(/C=C/c1ccccc1)N/C(=C/c1ccccc1)C(=O)Nc1ccccc1O` was run?
The AC50 was 14.1 µM (active).

For `Cn1c(=O)c2[nH]c(CCC(=O)O)nc2n(C)c1=O`, which activity, negative = inhibition is on record?
The activity, negative = inhibition was -3% [at 11.4 µM] (inactive).

Which AC50 does the source give for `c1ccc2c(N3CCOCC3)nc(-c3ccoc3)nc2c1` here?
The AC50 was 6.31 µM (active).

With `CO[C@H]1COC(=O)[C@H](C)NC(=O)C/C=C\[C@@H](C)[C@H](OC)COC(=O)[C@@H](OCc2ccccc2)/C=C\[C@@H]1C` as the compound, how does the activity, negative = inhibition read?
The activity, negative = inhibition was -29.2% [at 11.4 µM] (inactive).

With `O=C(OCC1CC(c2ccccc2)=NO1)c1ccc(Cl)cc1` (centres undefined) as the compound, how does the AC50 read?
Its AC50 is “inactive”.

How did the AC50 turn out when `O=C(NCc1ccccc1)C(c1cccs1)N(Cc1cccs1)C(=O)c1cnccn1` (centres undefined) was run?
Its AC50 is 0.891 µM (active).

For `CCCCOC(=O)c1cc2c(cn1)[nH]c1ccccc12`, which AC50 is on record?
Its AC50 is 25.1 µM (active).

`CN(C)c1ccc(-c2nc(N(C)Cc3ccco3)c3ccccc3n2)cc1` was tested. Which AC50 did it give?
Its AC50 is 10 µM (active).

With `CC1=C(C(=O)O)N2C(=O)C(NC(=O)c3ccn(C)n3)C2SC1` (centres undefined) as the compound, how does the AC50 read?
Its AC50 is “inactive”.

How did the AC50 turn out when `CCc1ccc(/C=C\C(=O)N2CCc3ccccc3C2)cc1` was run?
Its AC50 is “inactive”.

For `COc1cccc(-c2nc(NCc3cccnc3)c3ccccc3n2)c1`, which AC50 is on record?
Its AC50 is 2 µM (active).

For `O=C(c1ccc(S(=O)(=O)N2CCCCCC2)cc1)N1CCC(CN2C(=O)c3cccc4cccc(c34)C2=O)CC1`, which AC50 is on record?
Its AC50 is “inactive”.
